Results from the supplement of paper PMC10849652.
The full data set covers some 7,900 targets. This sample favours those with a hit. About 0.6% of all pairs of compound and target were hits.

Key:
Assay in all cases: log2 fold change, soluble protein after heating vs DMSO (PISA); higher = thermal stabilisation; K562 cells, 10 uM, 30 min; active = over 0.2 and 3.5 SD of the protein, either way, in both replicates (recomputed)
[1] = compound: CS(=O)(=O)c1ccc(-c2cnc(N)c(C(=O)Nc3ccccc3)n2)cc1
Summary of the method: (§1)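 Aliquots of K562 cells (2×10^6 cells/mL) treated with 10 μM compound for 30 min were heated for 3 min over 48°C-58°C. After pooling and extraction in PBS with 0.5% NP-40 at 4°C, soluble protein from a 21,000xg, 90 min spin was quantified by TMTpro 16plex LC-MS/MS with channel sums equalised. Thermal stability is expressed against control samples, from duplicates, as a log2 fold change.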

[2] = compound: C[C@@H](Oc1cc(-c2cnn(C3CCNCC3)c2)cnc1N)c1c(Cl)ccc(F)c1Cl [crizotinib]
Summary of the method: as §1

[3] = compound: C[C@@H]1COCCN1C2=NC(=NC(=C2)C3(CC3)S(=O)(=O)C)C4=C5C=CNC5=CC=C4
Summary of the method: as §1

[4] = compound: C[C@H](C1=CC=C(C=C1)C(=O)NC2=C3C=CNC3=NC=C2)N
Summary of the method: as §1

[5] = compound: C[C@H](Nc1ncnc2nc[nH]c12)c1cc2cccc(Cl)c2c(=O)n1-c1ccccc1 [duvelisib]
Summary of the method: as §1

[6] = compound: Cc1cc(Nc2cc(CN3CCOCC3)c3nc(C)c(Cc4ccc(Cl)cc4F)n3n2)n[nH]1 [gandotinib]
Summary of the method: as §1

[7] = compound: Cc1cc(Nc2cc(N3CCN(C)CC3)nc(Sc3ccc(NC(=O)C4CC4)cc3)n2)n[nH]1 [tozasertib]
Summary of the method: as §1

[8] = compound: Cc1cc(SCc2sc(-c3ccc(C(F)(F)F)cc3)nc2C)ccc1OCC(=O)O
Summary of the method: as §1

[9] = compound: Cc1ccc(-n2nc(C(C)(C)C)cc2NC(=O)Nc2ccc(OCCN3CCOCC3)c3ccccc23)cc1 [doramapimod]
Summary of the method: as §1

[10] = compound: Cc1ccc(C(=O)N(CCCN)[C@@H](c2nc3cc(Cl)ccc3c(=O)n2Cc2ccccc2)C(C)C)cc1 [ispinesib]
Summary of the method: as §1

Measured: log2 fold change

MAPRE3 (UniProt Q9UPY8)
inactive: [1] -0.011 | [2] 0.004 | [3] 0.092 | [4] -0.085 | [5] 0.02 | [6] -0.098 | [7] 0.037 | [8] 0.006 | [9] -0.042 | [10] 0.02

INPP5B (UniProt P32019)
inactive: [1] 0.057 | [2] -0.096 | [3] -0.02 | [4] 0.042 | [5] -0.045 | [6] 0.017 | [7] 0.151 | [8] 0.029 | [9] 0.095 | [10] -0.005

KIF13A (UniProt Q9H1H9)
inactive: [1] 0.018 | [2] 0.058 | [3] 0.112 | [4] 0.072 | [5] 0.034 | [7] 0.065 | [8] -0.009 | [9] -0.011 | [10] -0.003
active: [6] -0.384

LRPPRC (UniProt P42704)
inactive: [1] 0.025 | [2] -0.822 | [3] 0.154 | [4] 0.065 | [5] 0.059 | [6] -0.175 | [7] 0.213 | [8] 0.481 | [9] -0.172 | [10] -0.416

LUC7L (UniProt Q9NQ29)
inactive: [1] -0.009 | [2] -0.028 | [3] -0.033 | [4] -0.001 | [5] -0.042 | [6] 0.199 | [7] 0.06 | [8] 0.033 | [9] 0.029 | [10] -0.007

LUC7L2 (UniProt Q9Y383)
inactive: [1] -0.083 | [2] 0.02 | [3] 0.053 | [5] -0.002 | [6] 0.031 | [7] 0.065 | [8] 0.03 | [9] -0.03 | [10] 0.111
active: [4] -0.439

MEPCE (UniProt Q7L2J0)
inactive: [1] -0.006 | [2] 0.111 | [3] 0.03 | [4] -0.005 | [5] -0.005 | [6] -0.051 | [7] 0.094 | [8] 0.04 | [9] -0.22 | [10] -0.065

KSR1 (UniProt Q8IVT5)
inactive: [1] -0.017 | [2] -0.287 | [3] 0.036 | [4] 0.047 | [5] 0.031 | [6] -0.067 | [7] -0.221 | [8] -0.017 | [9] 0.052 | [10] -0.113

LMNB2 (UniProt Q03252)
inactive: [1] 0.007 | [2] 0.039 | [3] 0.179 | [4] 0.079 | [5] 0.072 | [6] -0.003 | [7] 0.03 | [8] 0.033 | [9] 0.019 | [10] 0.016

LSS (UniProt P48449)
active: [2] 0.77
inactive: [1] 0.043 | [3] 0.081 | [4] 0.02 | [5] 0.044 | [6] 0.044 | [7] 0.103 | [8] 0.017 | [9] 0.024 | [10] 0.111

JMJD6 isoform 3 (UniProt Q6NYC1)
inactive: [1] -0.037 | [2] 0.046 | [3] 0.046 | [4] -0.034 | [5] 0.002 | [6] -0.147 | [7] 0.024 | [8] 0.029 | [9] 0.005 | [10] 0.039

MICU1 isoform 3 (UniProt Q9BPX6)
inactive: [1] -0.024 | [2] -0.207 | [3] -0.101 | [4] 0.023 | [5] -0.04 | [6] -0.128 | [7] -0.102 | [8] 0.021 | [9] -0.011
active: [10] -0.458

MGST1 (UniProt P10620)
active: [4] -0.257
inactive: [1] -0.006 | [2] 0.152 | [3] -0.01 | [5] -0.042 | [6] 0.044 | [7] -0.111 | [8] -0.123 | [9] -0.053 | [10] -0.027

MCCC2 (UniProt Q9HCC0)
Chain of UniProt Q9HCC0 (Q9HCC0 whole entry, looked up): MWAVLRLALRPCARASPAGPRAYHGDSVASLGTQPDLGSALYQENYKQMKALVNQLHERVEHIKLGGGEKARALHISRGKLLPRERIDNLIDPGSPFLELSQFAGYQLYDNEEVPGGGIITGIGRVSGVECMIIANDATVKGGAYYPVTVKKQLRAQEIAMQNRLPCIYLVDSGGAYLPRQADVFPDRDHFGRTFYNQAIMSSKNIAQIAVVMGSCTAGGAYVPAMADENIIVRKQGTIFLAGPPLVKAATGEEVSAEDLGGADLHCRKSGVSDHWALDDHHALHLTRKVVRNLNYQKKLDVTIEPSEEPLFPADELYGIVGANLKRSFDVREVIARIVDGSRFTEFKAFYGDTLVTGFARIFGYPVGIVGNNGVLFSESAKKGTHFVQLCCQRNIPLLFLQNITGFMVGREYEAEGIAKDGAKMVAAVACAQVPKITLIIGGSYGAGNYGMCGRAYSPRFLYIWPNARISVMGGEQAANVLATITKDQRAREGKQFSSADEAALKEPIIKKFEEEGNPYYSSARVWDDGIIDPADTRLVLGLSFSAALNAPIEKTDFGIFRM
inactive: [1] -0.004 | [2] 0.028 | [3] 0.027 | [4] -0.053 | [5] 0.054 | [6] 0.051 | [7] -0.011 | [8] -0.022 | [9] 0 | [10] 0.047

LARP4 isoform 4 (UniProt Q71RC2)
active: [3] -0.308
inactive: [1] -0.027 | [2] -0.098 | [4] 0.177 | [5] -0.075 | [6] 0 | [7] 0.017 | [8] 0.06 | [9] 0.104 | [10] -0.237

LMBRD2 (UniProt Q68DH5)
Chain of UniProt Q68DH5 (Q68DH5 whole entry, looked up): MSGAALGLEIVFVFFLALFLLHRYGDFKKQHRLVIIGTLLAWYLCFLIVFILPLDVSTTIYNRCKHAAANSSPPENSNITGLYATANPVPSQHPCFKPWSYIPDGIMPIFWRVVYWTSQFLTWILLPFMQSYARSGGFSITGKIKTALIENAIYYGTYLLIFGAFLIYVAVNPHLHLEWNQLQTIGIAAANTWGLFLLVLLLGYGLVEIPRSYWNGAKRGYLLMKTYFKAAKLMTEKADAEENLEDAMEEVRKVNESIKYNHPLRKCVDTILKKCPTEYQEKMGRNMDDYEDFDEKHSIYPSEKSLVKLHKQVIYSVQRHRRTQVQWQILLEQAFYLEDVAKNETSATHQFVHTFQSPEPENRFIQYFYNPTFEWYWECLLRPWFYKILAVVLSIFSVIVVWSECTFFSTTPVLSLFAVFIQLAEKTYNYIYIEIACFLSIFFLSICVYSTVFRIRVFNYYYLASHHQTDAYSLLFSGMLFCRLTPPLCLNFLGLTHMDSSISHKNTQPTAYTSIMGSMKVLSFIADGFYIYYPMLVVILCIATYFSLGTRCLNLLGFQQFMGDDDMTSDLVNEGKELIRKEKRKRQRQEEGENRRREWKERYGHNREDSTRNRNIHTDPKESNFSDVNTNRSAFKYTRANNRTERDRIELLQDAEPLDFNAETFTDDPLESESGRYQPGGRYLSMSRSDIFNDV
inactive: [1] 0.034 | [2] -0.156 | [3] -0.042 | [4] -0.152 | [5] 0.001 | [6] -0.049 | [7] -0.016 | [8] -0.065 | [9] 0.011
active: [10] -0.328

MAP2K1 (UniProt Q02750)
Chain of UniProt Q02750 (Q02750 whole entry, looked up): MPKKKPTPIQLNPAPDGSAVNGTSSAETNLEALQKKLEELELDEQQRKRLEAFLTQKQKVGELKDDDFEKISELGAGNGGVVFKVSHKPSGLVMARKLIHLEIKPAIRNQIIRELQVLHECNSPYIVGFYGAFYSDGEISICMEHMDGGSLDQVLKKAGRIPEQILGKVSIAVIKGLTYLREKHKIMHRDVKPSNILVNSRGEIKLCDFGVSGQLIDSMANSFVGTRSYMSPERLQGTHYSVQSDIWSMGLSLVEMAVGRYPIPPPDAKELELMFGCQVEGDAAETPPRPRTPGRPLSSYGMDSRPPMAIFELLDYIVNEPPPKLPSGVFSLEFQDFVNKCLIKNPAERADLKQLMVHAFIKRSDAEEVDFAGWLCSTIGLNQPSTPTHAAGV
inactive: [1] 0.055 | [2] -0.019 | [3] 0.088 | [4] -0.092 | [5] 0.059 | [6] 0.005 | [7] -0.009 | [8] -0.038 | [9] -0.05 | [10] -0.009

MARCKS (UniProt P29966)
inactive: [1] 0.022 | [2] 0.198 | [3] -0.042 | [4] -0.191 | [5] 0.006 | [6] 0.234 | [7] -0.068 | [8] 0.025 | [9] 0 | [10] -0.031

KEL (UniProt P23276)
inactive: [1] 0.002 | [2] 0.084 | [3] -0.048 | [4] -0.07 | [5] 0.015 | [6] -0.341 | [7] -0.01 | [8] 0.019 | [9] 0.028 | [10] 0.047

IGF2R (UniProt P11717)
Chain of UniProt P11717 (P11717 whole entry, looked up): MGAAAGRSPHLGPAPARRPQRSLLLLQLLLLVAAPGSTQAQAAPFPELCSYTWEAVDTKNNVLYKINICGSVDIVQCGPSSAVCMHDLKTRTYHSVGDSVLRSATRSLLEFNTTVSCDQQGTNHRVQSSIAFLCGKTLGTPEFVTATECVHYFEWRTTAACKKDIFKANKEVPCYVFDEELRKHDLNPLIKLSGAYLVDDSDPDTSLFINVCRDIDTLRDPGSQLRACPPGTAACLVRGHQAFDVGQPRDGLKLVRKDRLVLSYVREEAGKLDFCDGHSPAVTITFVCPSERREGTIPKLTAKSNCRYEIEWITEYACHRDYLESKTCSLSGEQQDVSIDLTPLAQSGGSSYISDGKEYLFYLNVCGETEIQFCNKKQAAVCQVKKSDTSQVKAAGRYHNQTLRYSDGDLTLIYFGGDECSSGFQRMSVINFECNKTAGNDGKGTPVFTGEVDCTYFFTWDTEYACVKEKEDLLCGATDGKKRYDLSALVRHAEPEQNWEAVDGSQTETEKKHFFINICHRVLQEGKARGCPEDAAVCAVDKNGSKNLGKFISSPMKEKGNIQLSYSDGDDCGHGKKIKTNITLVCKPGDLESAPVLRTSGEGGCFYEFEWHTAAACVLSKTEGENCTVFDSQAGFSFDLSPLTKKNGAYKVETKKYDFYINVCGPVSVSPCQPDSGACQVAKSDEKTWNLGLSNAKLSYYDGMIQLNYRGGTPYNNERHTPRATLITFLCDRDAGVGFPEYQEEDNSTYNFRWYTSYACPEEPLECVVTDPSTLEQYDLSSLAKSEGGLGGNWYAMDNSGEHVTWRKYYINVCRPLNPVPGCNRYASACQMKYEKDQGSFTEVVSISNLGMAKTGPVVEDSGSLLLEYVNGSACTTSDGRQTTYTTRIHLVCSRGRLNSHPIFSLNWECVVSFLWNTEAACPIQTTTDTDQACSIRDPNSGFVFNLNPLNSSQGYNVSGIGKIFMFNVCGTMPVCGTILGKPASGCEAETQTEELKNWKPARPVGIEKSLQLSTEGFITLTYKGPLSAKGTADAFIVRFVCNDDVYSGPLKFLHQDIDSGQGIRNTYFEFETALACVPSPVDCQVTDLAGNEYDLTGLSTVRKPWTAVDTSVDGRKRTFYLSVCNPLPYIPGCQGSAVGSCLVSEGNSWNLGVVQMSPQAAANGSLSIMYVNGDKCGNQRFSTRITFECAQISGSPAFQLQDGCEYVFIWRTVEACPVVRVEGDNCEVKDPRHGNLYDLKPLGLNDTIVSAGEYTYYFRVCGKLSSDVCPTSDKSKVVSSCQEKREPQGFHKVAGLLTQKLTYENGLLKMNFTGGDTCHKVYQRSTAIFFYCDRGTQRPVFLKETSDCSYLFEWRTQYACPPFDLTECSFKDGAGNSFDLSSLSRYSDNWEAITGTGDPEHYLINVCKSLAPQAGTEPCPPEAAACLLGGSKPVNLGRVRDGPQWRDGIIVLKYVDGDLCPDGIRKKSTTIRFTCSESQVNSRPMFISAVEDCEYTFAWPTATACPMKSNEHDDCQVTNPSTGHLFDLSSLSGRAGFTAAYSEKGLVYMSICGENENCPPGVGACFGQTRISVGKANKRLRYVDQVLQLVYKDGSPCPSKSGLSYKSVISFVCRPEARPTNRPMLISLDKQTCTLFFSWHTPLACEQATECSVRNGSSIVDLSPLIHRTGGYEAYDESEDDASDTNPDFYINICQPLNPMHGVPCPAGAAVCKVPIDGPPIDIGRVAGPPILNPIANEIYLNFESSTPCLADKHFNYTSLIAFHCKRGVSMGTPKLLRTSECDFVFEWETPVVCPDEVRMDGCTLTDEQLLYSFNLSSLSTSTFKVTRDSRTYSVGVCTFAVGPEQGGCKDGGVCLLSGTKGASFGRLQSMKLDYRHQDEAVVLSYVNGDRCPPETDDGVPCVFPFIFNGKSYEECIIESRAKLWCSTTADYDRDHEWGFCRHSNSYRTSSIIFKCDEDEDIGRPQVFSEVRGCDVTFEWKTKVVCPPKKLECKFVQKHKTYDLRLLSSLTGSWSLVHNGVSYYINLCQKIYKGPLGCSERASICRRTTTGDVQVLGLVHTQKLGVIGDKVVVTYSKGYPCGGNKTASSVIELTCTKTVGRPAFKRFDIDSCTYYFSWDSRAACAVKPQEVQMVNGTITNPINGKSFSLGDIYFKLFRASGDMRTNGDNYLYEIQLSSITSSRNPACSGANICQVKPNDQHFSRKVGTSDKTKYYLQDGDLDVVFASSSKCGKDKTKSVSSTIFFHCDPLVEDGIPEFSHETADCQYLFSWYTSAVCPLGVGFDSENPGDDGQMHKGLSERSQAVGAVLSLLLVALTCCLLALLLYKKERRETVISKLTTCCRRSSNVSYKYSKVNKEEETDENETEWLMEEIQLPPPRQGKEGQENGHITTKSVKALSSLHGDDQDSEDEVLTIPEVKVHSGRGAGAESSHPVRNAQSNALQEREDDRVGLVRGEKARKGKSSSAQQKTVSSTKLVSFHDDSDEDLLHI
inactive: [1] 0.031 | [3] -0.035 | [4] -0.035 | [5] 0.048 | [6] 0.017 | [7] 0.025 | [8] 0.019 | [9] -0.01 | [10] -0.115
active: [2] -0.871

LEMD3 (UniProt Q9Y2U8)
inactive: [1] 0.072 | [2] -0.12 | [3] -0.084 | [4] -0.016 | [5] -0.003 | [6] 0.006 | [7] -0.015 | [8] 0.114 | [9] -0.002 | [10] -0.095

IKZF1 (UniProt Q13422)
inactive: [1] -0.065 | [2] -0.048 | [3] 0.008 | [4] -0.069 | [5] 0.111 | [6] -0.038 | [7] -0.078 | [8] 0.039 | [9] -0.016 | [10] -0.186

MAGEC2 (UniProt Q9UBF1)
inactive: [1] 0.008 | [2] 0.049 | [3] 0.009 | [4] 0.081 | [5] 0.043 | [6] 0.055 | [7] 0.107 | [8] -0.036 | [9] -0.036 | [10] -0.012

MIER1 isoform 12 (UniProt Q8N108)
inactive: [1] 0.009 | [2] -0.027 | [3] 0.035 | [4] -0.034 | [5] -0.012 | [6] -0.004 | [7] -0.021 | [8] 0.035 | [9] 0.026 | [10] -0.029

LNPEP (UniProt Q9UIQ6)
inactive: [1] 0.028 | [2] 0.015 | [3] 0.023 | [4] -0.053 | [5] 0.053 | [6] 0.028 | [7] -0.023 | [8] -0.008 | [9] -0.013 | [10] -0.039

ITPRIP (UniProt Q8IWB1)
inactive: [1] -0.002 | [2] 0.056 | [3] 0.012 | [4] -0.039 | [5] 0.005 | [6] -0.049 | [7] 0.045 | [8] 0.038 | [9] 0.062 | [10] -0.037

MED16 (UniProt Q9Y2X0)
Chain of UniProt Q9Y2X0 (Q9Y2X0 whole entry, looked up): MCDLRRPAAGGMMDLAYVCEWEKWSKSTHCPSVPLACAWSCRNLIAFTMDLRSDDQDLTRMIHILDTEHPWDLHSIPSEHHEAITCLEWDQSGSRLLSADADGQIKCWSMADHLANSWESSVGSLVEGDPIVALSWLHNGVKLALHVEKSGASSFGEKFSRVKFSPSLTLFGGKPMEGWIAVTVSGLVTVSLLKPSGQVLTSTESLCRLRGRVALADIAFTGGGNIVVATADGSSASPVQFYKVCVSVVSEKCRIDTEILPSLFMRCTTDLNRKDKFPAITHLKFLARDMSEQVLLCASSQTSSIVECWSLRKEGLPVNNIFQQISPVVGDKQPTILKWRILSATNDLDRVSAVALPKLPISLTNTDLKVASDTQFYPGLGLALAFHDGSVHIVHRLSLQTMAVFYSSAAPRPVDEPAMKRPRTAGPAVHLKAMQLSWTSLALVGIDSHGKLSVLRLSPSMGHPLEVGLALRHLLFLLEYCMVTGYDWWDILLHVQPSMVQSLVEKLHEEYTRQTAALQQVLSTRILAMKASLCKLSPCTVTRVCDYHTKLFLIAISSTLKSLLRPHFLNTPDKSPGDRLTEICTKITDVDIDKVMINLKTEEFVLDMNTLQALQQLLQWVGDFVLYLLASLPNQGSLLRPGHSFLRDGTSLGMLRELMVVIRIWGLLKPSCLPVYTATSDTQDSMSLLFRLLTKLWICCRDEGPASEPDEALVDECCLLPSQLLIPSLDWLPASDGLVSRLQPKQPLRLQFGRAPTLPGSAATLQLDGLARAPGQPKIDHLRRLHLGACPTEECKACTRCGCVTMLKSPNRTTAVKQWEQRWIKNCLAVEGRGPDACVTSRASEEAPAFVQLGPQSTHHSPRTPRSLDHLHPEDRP
inactive: [1] -0.04 | [2] -0.072 | [3] -0.071 | [4] 0.06 | [5] -0.053 | [6] -0.098 | [7] -0.096 | [8] 0.063 | [9] 0.08 | [10] -0.097

MAP4 (UniProt E7EVA0)
inactive: [1] 0.023 | [2] -0.02 | [3] -0.222 | [4] 0.231 | [5] -0.084 | [6] -0.001 | [7] 0.124 | [8] -0.017 | [9] 0.136 | [10] -0.134

IPO7 (UniProt O95373)
inactive: [1] -0.011 | [2] -0.138 | [3] 0.042 | [4] -0.07 | [5] 0.029 | [6] -0.185 | [7] 0.102 | [8] 0.073 | [9] -0.054 | [10] -0.077

L2HGDH (UniProt Q9H9P8)
inactive: [1] 0.04 | [2] -0.081 | [3] 0.124 | [4] -0.025 | [5] 0.063 | [6] 0.024 | [7] -0.082 | [8] 0.039 | [9] -0.02 | [10] -0.083
